Source: PubChem (several laboratories)
Compounds with a hit are over-represented: about 3% of the library has one in this group of screens.
TROY signal inh: blocks TROY-dependent signaling in reporter cells. inhibition, % at 10 µM. 0.98% of 360,000 active. Q293 LMP1-TROYcd NF-kB luciferase reporter, 4 h;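 active means compounds whose plate-normalised and pattern-corrected inhibition of the luciferase reporter signal at the single screening dose is 50% or more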
LMP1 NFkB inh: reduces LMP1-driven NF-kappaB luciferase signal. LMP1-induced NF-kappaB luciferase reporter cells, luminescence. inhibition, % at 12.5 µM. 0.69% of 350,000 active; in the data active means inhibition above about 41%;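 further: 0% = neutral control wells and 100% = reference inhibitor control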
LGR2 inh: Drosophila LGR2 receptor signaling inhibition; inhibition, % at 9.99 µM; HEK293 LGR2, CRE-luciferase, bursicon-stimulated, 4 h; 0.35% of 380,000 active;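 active means drop in luminescence signal, shown as inhibition above about 50% in the replicate tests, limit read from the data, passing the limit was not always enough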;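 further: agonist challenge used bursicon conditioned medium at about half maximal strength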
MITF act: activators of MITF-driven TRPM1 promoter activity in SK-MEL-5 cells. SK-MEL-5 TRPM1-promoter luciferase, 24 h; % of positive control, neutral wells = 0. activation, % at 12.5 µM. AID 588334. 0.75% of 300,000 active;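 active means mean activation of at least 80% with every replicate also reaching 80%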;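 further: 0% = neutral control wells and 100% = parthenolide positive control wells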
TWEAK-Fn14 inh: TWEAK-Fn14 signaling inhibition | 2% of 360,000 active | AID 1159606 | TWEAK-stimulated Fn14 reporter cells, luciferase luminescence, 8 h | inhibition, % at 10 µM; in the data active means inhibition above about 50%
TRPM1 prom inh: reduces MITF-dependent TRPM1 promoter luciferase signal; inhibition, % at 12.5 µM; SK-MEL-5 TRPM1 promoter luciferase, 24 h; 0.83% of 330,000 active; AID 488899;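 active means mean inhibition across replicates of 60% or more, whatever share of single replicates reaches that level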
Numbers without * were called inactive; nt = not tested or not shown.

SMILES	TROY signal inh	LMP1 NFkB inh	LGR2 inh	MITF act	TWEAK-Fn14 inh	TRPM1 prom inh
COc1ccc(-c2nc(-c3ccc4c(c3)OCO4)[nH]c2-c2ccc(OC)cc2)cc1	32	-47	11	-21	56*	22
Nc1cc2ccncc2c2ccccc12	57*	56*	7	4	83*	-6
CNC[C@@H]1Oc2ccc(NC(=O)Nc3cccc4ccccc34)cc2C(=O)N([C@H](C)CO)C[C@@H]1C	nt	nt	20	nt	nt	nt
O=C(C#Cc1ccccc1)c1ccc([N+](=O)[O-])cc1	36	26	nt	-67	8	69*
Cc1ccc(C)c(-n2cc(CNCCCn3cccn3)c(-c3ccccc3)n2)c1	12	0	2	7	17	-2
C[C@H](CO)N1C[C@H](C)[C@H](CN(C)CC2CCOCC2)Oc2cc(C#Cc3ccccc3F)ccc2S1(=O)=O	nt	nt	9	nt	nt	nt
[O-]/C(=C(\C(=S)Nc1cccc2ccccc12)[n+]1ccccc1)c1cccs1	27	-14	-9	-31	6	37
CO[C@H]1CN(C)C(=O)c2ccc(NS(C)(=O)=O)cc2OC[C@H](C)N(C)C[C@H]1C	nt	nt	2	nt	nt	nt
Cc1cc(S(=O)(=O)NCc2ccccc2)ccc1OCC(=O)Nc1cccc([N+](=O)[O-])c1	42	11	-10	5	52*	-3
COc1ccc(-c2cnc3c(c2)C(=O)N([C@H](C)CO)C[C@H](C)[C@H](CN(C)Cc2cccc(C)c2)O3)cc1	nt	nt	6	nt	nt	nt
COc1ccc(CN(C)C[C@@H]2Oc3ccc(NC(=O)Nc4c(C)noc4C)cc3C(=O)N([C@H](C)CO)C[C@H]2C)cc1	nt	nt	-3	nt	nt	nt
Cc1cc(NC(=S)Nc2ccc(C)c(Cl)c2)n[nH]1	-53	-25	-64	91*	-15	-87
CCCOc1ccc2c(C)c(CC(=O)OC)c(=O)oc2c1	-50	-15	nt	125*	-16	-121
COc1ccc2c3c([nH]c2c1)[C@@H](CO)N(C(=O)CN(C)C)CC31CN(C(=O)c2ccncc2)C1	nt	nt	3	nt	nt	nt
O=C(NCc1nc2ccccc2[nH]1)C1=C[C@@H](c2csc3ccccc23)C[C@@H](OCc2ccc(CO)cc2)O1	38	1	4	-5	57*	6
Cc1cccc(C)c1NC(=O)CN(C)CC(=O)Nc1ccccc1Oc1ccccc1	1	63*	-6	7	52*	-2
COc1ccccc1CNc1ccc2c(c1)CCC2	47	7	-29	nt	66*	0
O=C(OCCOc1ccccc1)c1n[nH]c2ccccc12	-34	-11	-92	106*	2	-99
O=C(CSc1ccccn1)Nc1ccc2c(c1)CCC2	-35	-36	17	110*	-31	-98
CCOC(=O)c1c(CSc2ccccc2)n(C)c2cc(Br)c(OCC(O)CNC(CO)(CO)CO)cc12 (stereo unspecified)	24	2	41	-88	10	90*
Cc1ccc(Nc2nc(CSc3nnc(-c4cccnc4)n3-c3ccccc3C)cs2)cc1	51*	-7	0	-4	53*	3
CCCCNc1nc(=S)n(-c2ccccc2)c(C)c1C(C)=O	4	7	21	-61	11	64*
Cc1ccc(S(=O)(=O)Cc2ccc(C(=O)NCCCN3CCN(C)CC3)o2)cc1	76*	4	nt	-6	84*	9
CC(C)=CCC/C(C)=C/CNC(=O)CC1C[C@H](C(=O)N2CCOCC2)[C@@]2(C)c3[nH]c4ccccc4c3CCN2C1=O (stereo partly specified)	20	-2	18	-16	21	21
CC(C)CC(=O)Nc1ccc2nn(-c3ccccc3)nc2c1	-59	-60	-83	99*	3	-102
SMILES	TROY signal inh	LMP1 NFkB inh	LGR2 inh	MITF act	TWEAK-Fn14 inh	TRPM1 prom inh
COc1ccc(S(=O)(=O)N(C)C[C@@H]2Oc3ccc(NS(C)(=O)=O)cc3C(=O)N([C@H](C)CO)C[C@@H]2C)cc1	nt	nt	0	nt	nt	nt
CCNC(=S)N1CCN(c2ccc([N+](=O)[O-])cc2)CC1	16	7	nt	nt	5	3
C[C@@H]1CN([C@H](C)CO)C(=O)c2cc(NC(=O)CCC(F)(F)F)ccc2O[C@@H](C)CCCCO[C@H]1CN(C)S(=O)(=O)c1cccs1	nt	nt	-11	nt	nt	nt
COC1C=CC=C(C)C(=O)NC2=CC(=O)C(N)=C(CC(C)CC(OC)C(O)C(C)C=C(C)C1OC(N)=O)C2=O (stereo unspecified)	18	72*	50	-65	70*	65*
C[C@H](CO)N1C[C@H](C)[C@@H](CN(C)C(=O)Nc2ccccc2F)Oc2cc(-c3ccccc3)ccc2S1(=O)=O	nt	nt	-14	nt	nt	nt
CN(C)c1cccc(C(=O)NNC(=O)CN2C(=O)C3CC=CCC3C2=O)c1 (stereo unspecified)	53*	-32	-61	47	53*	-47
Cc1ccc2nc(NC(=O)CSCC(=O)OCC(=O)c3ccccc3)sc2c1	73*	20	13	-54	96*	53
CCOC(=O)c1sc(=S)n(-c2ccc(OC)cc2)c1C	-13	nt	nt	nt	2	nt
COc1ccccc1N1CCN(c2ccc(-c3ccccc3)nn2)CC1	66*	70*	nt	-35	71*	40
O=C(C1CCC1)N1CC2(C1)[C@@H](c1ccccc1)[C@@H](CO)N2C(=O)c1ccccn1	nt	nt	6	nt	nt	nt
CO[C@H]1CN(C)C(=O)c2ccc(NC(=O)Nc3cccc(F)c3)cc2OC[C@@H](C)N(C(C)=O)C[C@H]1C	nt	nt	-10	nt	nt	nt
O=C(CC[C@H]1O[C@@H](n2ccc(=O)[nH]c2=O)[C@H](O)[C@@H]1O)N[C@@H](Cc1ccccc1)C(=O)NCC1CCCO1 (stereo partly specified)	54*	nt	-7	nt	-5	nt
COCCOC(=O)C1=C(C)NC(=O)NC1c1ccc(-c2ccc(F)cc2)o1 (stereo unspecified)	-18	-10	-25	-6	-8	8
CN1C(=O)C2(Oc3ccccc3C3CC(c4ccccc4)=NN32)c2ccccc21 (stereo unspecified)	-43	-30	nt	40	81*	-36
C/C(=N/NC(=O)CSc1nc2ccccc2s1)c1ccncc1	10	2	-4	8	4	-7
COc1ccc(Nc2nc(N3CCCCC3)c3ccccc3n2)cc1	18	11	nt	-4	35	7
Cc1noc(C)c1NC(=O)N(C)C[C@H]1Oc2c(NC(=O)Nc3ccc(F)cc3)cccc2C(=O)N([C@H](C)CO)C[C@@H]1C	nt	nt	-9	nt	nt	nt
C[C@H]1CN([C@@H](C)CO)C(=O)Cc2cc(NS(=O)(=O)c3ccc(F)cc3)ccc2O[C@@H]1CN(C)CC1CCCCC1	nt	nt	9	nt	nt	nt
Cc1ccc(C2CC(c3cccs3)=NN2C(=O)CCl)cc1 (stereo unspecified)	-46	-13	-63	-52	65*	51
COc1cccc(NC(=O)Nc2ccc3c(c2)C(=O)N(C)[C@H]2CC[C@H](CC(=O)O)O[C@@H]2CO3)c1	nt	nt	-20	nt	nt	nt
C[C@H](NC(=O)C[C@H]1C[C@@H]2c3cc(NC(=O)C4CCC4)ccc3O[C@@H]2[C@@H](CO)O1)c1ccccc1	nt	nt	-1	nt	nt	nt
